Measurements reported in ChEMBL document CHEMBL1961873, “Compounds: GSK PKIS; Assays: Nanosyn kinase panel” (2012).

What was measured:
[1] = target: T1, Serine/threonine-protein kinase D2 (Homo sapiens) (UniProt Q9BZL6); conditions: at 1 µM;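 further: mean value of PRKD2 inhibition, from the GSK PKIS screening panel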
T1 sequence (whole entry): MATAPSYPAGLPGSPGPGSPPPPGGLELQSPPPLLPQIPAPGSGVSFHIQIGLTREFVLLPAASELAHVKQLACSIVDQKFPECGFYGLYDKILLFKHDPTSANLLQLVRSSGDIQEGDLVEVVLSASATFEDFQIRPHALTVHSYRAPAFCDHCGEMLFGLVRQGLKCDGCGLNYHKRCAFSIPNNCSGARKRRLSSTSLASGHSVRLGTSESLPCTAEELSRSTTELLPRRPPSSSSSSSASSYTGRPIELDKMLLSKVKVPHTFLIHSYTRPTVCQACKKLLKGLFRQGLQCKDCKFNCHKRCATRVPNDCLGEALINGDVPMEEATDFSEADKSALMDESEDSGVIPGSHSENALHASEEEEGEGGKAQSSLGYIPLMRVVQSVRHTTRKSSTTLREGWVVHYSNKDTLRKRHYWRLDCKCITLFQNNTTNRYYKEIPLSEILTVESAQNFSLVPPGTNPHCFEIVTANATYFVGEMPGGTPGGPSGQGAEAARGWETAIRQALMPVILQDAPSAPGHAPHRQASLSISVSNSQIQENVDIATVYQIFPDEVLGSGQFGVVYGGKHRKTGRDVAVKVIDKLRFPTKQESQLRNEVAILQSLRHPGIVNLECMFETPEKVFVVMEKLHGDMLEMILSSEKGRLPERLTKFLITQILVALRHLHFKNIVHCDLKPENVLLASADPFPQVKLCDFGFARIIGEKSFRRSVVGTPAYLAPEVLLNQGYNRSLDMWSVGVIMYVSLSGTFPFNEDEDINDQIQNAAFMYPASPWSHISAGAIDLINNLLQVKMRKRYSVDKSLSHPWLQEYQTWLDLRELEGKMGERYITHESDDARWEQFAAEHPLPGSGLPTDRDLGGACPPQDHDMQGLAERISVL

[2] = target: T2, Serine/threonine-protein kinase D3 (Homo sapiens) (UniProt O94806); conditions: at 0.1 µM
T2 sequence (whole entry): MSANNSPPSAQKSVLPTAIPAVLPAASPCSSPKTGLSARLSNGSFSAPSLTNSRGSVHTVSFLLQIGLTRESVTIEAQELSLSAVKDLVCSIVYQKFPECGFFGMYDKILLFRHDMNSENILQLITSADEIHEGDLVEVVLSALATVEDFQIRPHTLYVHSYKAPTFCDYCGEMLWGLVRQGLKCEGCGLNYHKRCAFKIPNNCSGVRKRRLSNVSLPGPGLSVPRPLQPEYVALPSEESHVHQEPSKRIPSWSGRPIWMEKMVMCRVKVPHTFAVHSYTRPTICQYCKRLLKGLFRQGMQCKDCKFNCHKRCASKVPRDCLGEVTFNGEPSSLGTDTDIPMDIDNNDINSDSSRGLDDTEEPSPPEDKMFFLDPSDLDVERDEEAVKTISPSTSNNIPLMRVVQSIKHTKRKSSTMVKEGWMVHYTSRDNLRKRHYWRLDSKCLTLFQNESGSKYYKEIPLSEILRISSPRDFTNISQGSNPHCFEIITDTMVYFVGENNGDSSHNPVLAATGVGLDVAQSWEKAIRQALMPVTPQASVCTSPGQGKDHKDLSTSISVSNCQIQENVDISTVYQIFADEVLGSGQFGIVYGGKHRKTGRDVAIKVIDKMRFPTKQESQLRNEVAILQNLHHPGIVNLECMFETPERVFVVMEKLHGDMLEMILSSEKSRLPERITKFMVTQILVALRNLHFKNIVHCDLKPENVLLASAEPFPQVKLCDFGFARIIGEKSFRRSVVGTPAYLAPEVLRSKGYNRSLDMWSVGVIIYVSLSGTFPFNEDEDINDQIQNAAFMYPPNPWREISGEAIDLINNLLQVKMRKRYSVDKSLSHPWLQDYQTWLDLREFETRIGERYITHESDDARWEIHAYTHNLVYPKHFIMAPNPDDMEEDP

[3] = target: T2, Serine/threonine-protein kinase D3 (Homo sapiens); conditions: at 1 µM
[4] = target: T3, cGMP-dependent protein kinase 1 (Homo sapiens) (UniProt Q13976); conditions: at 0.1 µM
T3 sequence (whole entry): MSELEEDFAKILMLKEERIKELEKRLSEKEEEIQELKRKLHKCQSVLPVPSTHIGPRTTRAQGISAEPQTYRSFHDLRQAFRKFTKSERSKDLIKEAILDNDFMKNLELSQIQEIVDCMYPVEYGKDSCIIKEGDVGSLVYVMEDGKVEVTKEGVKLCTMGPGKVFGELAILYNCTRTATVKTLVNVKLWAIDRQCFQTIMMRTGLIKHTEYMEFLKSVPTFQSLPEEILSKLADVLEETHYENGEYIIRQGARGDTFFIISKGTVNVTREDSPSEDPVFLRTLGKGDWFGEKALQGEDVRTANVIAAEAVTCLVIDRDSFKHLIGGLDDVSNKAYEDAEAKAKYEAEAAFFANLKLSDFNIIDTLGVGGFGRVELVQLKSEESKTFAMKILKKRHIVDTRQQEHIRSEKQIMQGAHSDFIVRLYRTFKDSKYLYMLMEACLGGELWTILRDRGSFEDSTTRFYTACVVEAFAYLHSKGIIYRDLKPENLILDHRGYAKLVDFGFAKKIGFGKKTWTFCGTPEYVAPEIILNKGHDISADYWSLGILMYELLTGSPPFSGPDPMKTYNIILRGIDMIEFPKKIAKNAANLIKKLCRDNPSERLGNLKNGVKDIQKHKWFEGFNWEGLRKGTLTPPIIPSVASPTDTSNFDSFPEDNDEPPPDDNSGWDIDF

[5] = target: T3, cGMP-dependent protein kinase 1 (Homo sapiens); conditions: at 1 µM
[6] = target: T4, cGMP-dependent protein kinase 2 (Homo sapiens) (UniProt Q13237); conditions: at 0.1 µM
T4 sequence (whole entry): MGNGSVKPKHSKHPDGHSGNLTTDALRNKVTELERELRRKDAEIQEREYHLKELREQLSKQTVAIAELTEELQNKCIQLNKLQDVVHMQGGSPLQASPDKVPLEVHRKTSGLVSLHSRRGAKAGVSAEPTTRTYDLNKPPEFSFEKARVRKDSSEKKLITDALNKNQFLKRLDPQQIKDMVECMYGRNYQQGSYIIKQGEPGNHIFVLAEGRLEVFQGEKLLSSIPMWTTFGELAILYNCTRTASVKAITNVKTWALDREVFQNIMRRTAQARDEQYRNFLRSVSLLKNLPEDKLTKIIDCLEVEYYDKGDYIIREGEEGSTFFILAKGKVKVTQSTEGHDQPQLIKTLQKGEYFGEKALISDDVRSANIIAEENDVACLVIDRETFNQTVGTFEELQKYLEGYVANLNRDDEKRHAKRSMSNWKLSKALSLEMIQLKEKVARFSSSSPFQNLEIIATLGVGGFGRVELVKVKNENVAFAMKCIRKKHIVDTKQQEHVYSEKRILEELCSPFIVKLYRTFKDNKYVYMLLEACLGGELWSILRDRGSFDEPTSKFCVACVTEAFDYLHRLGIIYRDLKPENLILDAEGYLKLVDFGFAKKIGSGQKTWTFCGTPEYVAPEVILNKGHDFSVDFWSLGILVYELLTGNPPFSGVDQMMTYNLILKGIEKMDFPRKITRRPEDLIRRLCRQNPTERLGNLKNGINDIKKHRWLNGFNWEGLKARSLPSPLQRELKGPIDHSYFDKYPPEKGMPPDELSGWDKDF

[7] = target: T4, cGMP-dependent protein kinase 2 (Homo sapiens); conditions: at 1 µM
[8] = target: T5, cAMP-dependent protein kinase catalytic subunit PRKX (Homo sapiens) (UniProt P51817); conditions: at 0.1 µM
T5 sequence (whole entry): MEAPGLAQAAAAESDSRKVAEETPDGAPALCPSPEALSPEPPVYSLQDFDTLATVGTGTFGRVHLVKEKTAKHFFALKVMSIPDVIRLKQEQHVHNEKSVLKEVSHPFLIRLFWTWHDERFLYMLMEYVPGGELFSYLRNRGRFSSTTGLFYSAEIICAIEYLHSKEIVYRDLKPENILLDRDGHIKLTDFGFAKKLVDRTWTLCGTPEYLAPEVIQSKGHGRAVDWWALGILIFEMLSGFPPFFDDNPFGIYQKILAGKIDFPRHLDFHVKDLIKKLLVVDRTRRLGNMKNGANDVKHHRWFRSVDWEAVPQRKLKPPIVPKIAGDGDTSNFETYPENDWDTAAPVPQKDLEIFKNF

[9] = target: T5, cAMP-dependent protein kinase catalytic subunit PRKX (Homo sapiens); conditions: at 1 µM
[10] = target: Rho-associated protein kinase 1 (Homo sapiens) (UniProt Q13464); conditions: at 0.1 µM;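 further: values are mean percent inhibition of ROCK1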
Chain of Rho-associated protein kinase 1 (Homo sapiens) (Q13464 2-1354 limits assumed): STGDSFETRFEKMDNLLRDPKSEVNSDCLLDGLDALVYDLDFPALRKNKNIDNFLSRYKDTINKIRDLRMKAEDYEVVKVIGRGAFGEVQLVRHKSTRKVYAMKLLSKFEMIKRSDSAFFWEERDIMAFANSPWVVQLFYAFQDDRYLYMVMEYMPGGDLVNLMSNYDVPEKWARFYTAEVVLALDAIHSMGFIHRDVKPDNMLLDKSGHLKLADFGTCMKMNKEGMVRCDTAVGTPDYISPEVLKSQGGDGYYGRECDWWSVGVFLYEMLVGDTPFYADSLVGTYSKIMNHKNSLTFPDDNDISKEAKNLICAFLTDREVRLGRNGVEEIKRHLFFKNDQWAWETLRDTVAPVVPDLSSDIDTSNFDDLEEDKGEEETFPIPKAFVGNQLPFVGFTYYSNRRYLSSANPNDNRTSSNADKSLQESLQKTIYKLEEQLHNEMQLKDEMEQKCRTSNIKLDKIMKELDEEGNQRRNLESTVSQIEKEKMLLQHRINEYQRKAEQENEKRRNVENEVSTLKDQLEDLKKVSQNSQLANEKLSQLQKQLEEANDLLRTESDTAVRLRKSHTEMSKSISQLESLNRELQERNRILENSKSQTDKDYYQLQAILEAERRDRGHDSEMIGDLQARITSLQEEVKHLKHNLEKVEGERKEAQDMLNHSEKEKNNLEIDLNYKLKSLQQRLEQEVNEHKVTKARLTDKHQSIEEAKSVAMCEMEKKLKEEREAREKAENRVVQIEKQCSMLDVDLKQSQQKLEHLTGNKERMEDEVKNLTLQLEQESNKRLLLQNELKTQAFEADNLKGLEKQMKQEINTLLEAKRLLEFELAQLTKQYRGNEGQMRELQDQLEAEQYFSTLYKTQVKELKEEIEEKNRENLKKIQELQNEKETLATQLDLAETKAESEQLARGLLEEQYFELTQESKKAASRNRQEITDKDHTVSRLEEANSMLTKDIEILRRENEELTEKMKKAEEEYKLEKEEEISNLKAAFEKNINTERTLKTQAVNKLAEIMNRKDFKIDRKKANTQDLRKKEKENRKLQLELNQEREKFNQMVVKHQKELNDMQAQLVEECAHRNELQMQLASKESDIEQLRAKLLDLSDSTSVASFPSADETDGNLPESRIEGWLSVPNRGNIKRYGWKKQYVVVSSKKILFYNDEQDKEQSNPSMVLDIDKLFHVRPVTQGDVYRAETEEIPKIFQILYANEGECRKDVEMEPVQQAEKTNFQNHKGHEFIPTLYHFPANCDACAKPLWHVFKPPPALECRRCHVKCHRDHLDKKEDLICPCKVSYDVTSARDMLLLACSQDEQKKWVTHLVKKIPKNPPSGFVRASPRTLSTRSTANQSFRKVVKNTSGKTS

Row | SMILES | inhibition [1] [%] | inhibition [2] [%] | inhibition [3] [%] | inhibition [4] [%] | inhibition [5] [%] | inhibition [6] [%] | inhibition [7] [%] | inhibition [8] [%] | inhibition [9] [%] | inhibition [10] [%]
1 | Fc1ccc(-c2nc3n(c2-c2ccncc2)CCS3)cc1 | 3.85 | 1.34 | 3.94 | 3.66 | 4.28 | 2.32 | 3.35 | 1.54 | 1.87 | 1.14
2 | O=C(Nc1ccc(Oc2ccc3[nH]c(NC(=O)c4ccccc4)nc3c2)cc1)Nc1cc(C(F)(F)F)ccc1F | 4.25 | 3.06 | 3.63 | 2.01 | 3.65 | 1.4 | 2.23 | 1.55 | 1.09 | 0.24
3 | COc1cc2ncn(-c3cc(OCc4cccs4)c(C(N)=O)s3)c2cc1OC | -0.96 | -1.14 | -2.04 | 3.61 | 7.44 | 3.73 | 6.83 | 3.18 | -3.65 | 2.39
4 | CN(C)CCCNc1nccc(-c2c(-c3ccc(F)cc3)nn3cc(C(F)(F)F)ccc23)n1 | 0.34 | -1.49 | -0.32 | 1.15 | 3.76 | 1.88 | 3.07 | 1.15 | -0.47 | 0.76
5 | NC(=O)Cc1ccccc1Oc1nccc(-c2c(-c3ccc(F)cc3)ncn2C2CCNCC2)n1 | 9.53 | 3.95 | 8.49 | 1.82 | 3.89 | 0.97 | 4.38 | -0.25 | -1.31 | 0.15
6 | COc1cc(N2CCN(C(C)C)CC2)ccc1Nc1nc(Nc2ccc(F)cc2C(=O)NC[C@@H](O)CO)c2cc[nH]c2n1 | 17.5 | 3.93 | 20.7 | 7.74 | 35.1 | 2.82 | 8.2 | 2.99 | 6.02 | 1.24
7 | O=C(Nc1n[nH]c2cc(-c3ccccc3)ccc12)C1CC1 | 5.1 | 5.75 | 6.47 | 3.2 | 3.14 | 1.66 | 2.57 | 1.37 | 0.63 | 1.2
8 | NC(=O)c1ccc(Oc2nccc(-c3c(-c4ccc(F)cc4)ncn3C3CCNCC3)n2)cc1 | 3.14 | 4.58 | 5.2 | 4.67 | 6.78 | 5.65 | 6.43 | 3.5 | 3.99 | 2.81
9 | COc1cccc(-n2cnc3c(N/N=C/c4ccncc4)ncnc32)c1 | -5.5 | -3.34 | -4.97 | 0.67 | 3.77 | 3.29 | 4.98 | 1.92 | 5.16 | 0.59
10 | NS(=O)(=O)c1ccc(N/N=C2\C(=O)Nc3ccc(-c4cnco4)cc32)cc1 | 9.15 | -1.69 | 7.39 | 2.42 | 4.22 | 1.06 | 12.7 | 1.53 | 1.83 | 6.06
11 | FC(F)(F)c1cccc(Nc2nccc(-c3cnn4nc(-c5ccccc5)ccc34)n2)c1 | 1.49 | 1.55 | 2.61 | 1.17 | -0.32 | 1.44 | -1.07 | 1.18 | 0.74 | 0.77
12 | NS(=O)(=O)c1ccc(N/N=C2\C(=O)Nc3ccc(C(=O)NCCCn4ccnc4)cc32)cc1 | 22.3 | 5.36 | 17.6 | 4.15 | 18.9 | 4.37 | 28.2 | 3.32 | 7.39 | 2.63
13 | CCN(CC)Cc1ccc(Nc2nccc(-c3cnn4ncccc34)n2)cc1 | 64.4 | 30.2 | 62.6 | 3.48 | 14.9 | 3.29 | 13.7 | 2.55 | 4.27 | 2.36
14 | CCC(=O)Nc1ccc(C)c(-c2ccc(C(=O)NCC3CC3)cc2)c1 | 0.39 | 2.64 | 2.11 | 2.33 | 2.99 | 1.03 | 3.23 | 0.64 | 1.66 | 2.95
15 | NCc1ccc(-n2c(-c3nonc3N)nc3cnccc32)cc1 | 41.3 | 8.56 | 40 | 6.05 | 26.6 | 16 | 60.2 | 5.92 | 29.4 | 80.6
16 | O=C(Nc1n[nH]c2cc(-c3cc(F)ccc3F)ccc12)C1CC1 | 4.95 | 3.61 | 3.98 | 3.55 | 4.78 | 2.47 | 5.6 | 1.14 | 1.88 | -0.49
17 | c1ccc(Oc2ccc(Nc3ncc(-c4ccccc4)o3)cc2)cc1 | 3.8 | 2.14 | 3.61 | 2.21 | 3.15 | 1.21 | 3.1 | 2.99 | 6.18 | 3.48
